# Measurements reported in PubChem BioAssay (NCI).
# This is part of a sample that, as a whole, favours compounds with a hit. Of some 83,000 tested, about 20% had one in any assay.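 Single-dose data. Exposure time 48 hours. Values below 10 considered active.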 Active and inactive are the calls of the source.
# System: HL-60(TB) leukemia
# Experiment: NCI-60 one-dose screen, 48 h (100 = growth as untreated, 0 = no growth, -100 = all killed)
# Settings: 10 µM unless noted
row,SMILES,growth
1,COc1ccc2c(c1)c(CC(=O)[Se]CC(=O)O)c(C)n2C(=O)c1ccc(Cl)cc1,53.7% (inactive)
2,CCOC(=O)/C(F)=C/C1CC1C1CCCCC1 (centres undefined),98.7% (inactive)
3,CC(=O)Nc1cccc(Nc2nc(N[C@H](C)c3ccccc3)c3ccccc3n2)c1,13.6% (inactive)
4,COc1ccc(NC2=C(Cl)C(=O)c3nc(C)ccc3C2=O)cc1OC,9.95% (active)
5,CC1CCc2c(sc3nc(SCC(=O)N/N=C/c4cccc(O)c4O)n(-c4ccccc4)c(=O)c23)C1 (centres undefined),93.6% (inactive)
6,COc1cc(-c2nn(C(C)(C)C)cc2-c2ccnc(NCCCNS(=O)(=O)c3ccc(F)cc3)n2)ccc1Cl,101% (inactive)
7,COc1ccc(CCN2C(=O)/C(=C/c3nc(CO)cs3)SC2=S)cc1,59.4% (inactive)
8,O=C1Nc2cc(OC(F)(F)F)ccc2Oc2ccc(-c3ccnc(N4CCNCC4)c3)cc21,-41.4% (active)
9,CN1CCN(Cc2ccc(NC(=O)c3cncc(C#Cc4cnc5ccc(OCC(C)(C)O)nn45)c3)cc2C(F)(F)F)CC1,1.93% (active)
10,O=C(O)CC1CCN(c2ccc3nnc(Cl)n3n2)CC1,104% (inactive)
11,COc1cc(/C=C/C(=O)c2ccc(F)cc2)ccc1Oc1nc(NCCO)nc(N2CCOCC2)n1,39.8% (inactive)
12,Cn1ccnc1C(=O)/C=C/c1ccc(CNC(=O)c2c(F)c(F)c(F)c(F)c2F)cc1,20% (inactive)
13,COc1ccc([C@H]2c3[nH]c4ccccc4c3C[C@@H]3C(=O)N(C4CCN(Cc5ccccc5)CC4)CC(=O)N23)c(OC)c1,50.7% (inactive)
14,CCCCCCCn1cc2c(N[C@H](C)c3ccccc3)ncnc2n1,117% (inactive)
15,O=S(=O)(NCCCNc1nccc(-c2[nH]c(-c3ccccc3)nc2-c2ccc(Cl)c(O)c2)n1)c1cccc(F)c1,35.6% (inactive)
16,OC1CCN(CCCOc2c3ccccc3nc3c2oc2ccc(Cl)cc23)CC1,14.4% (inactive)
17,N#Cc1cccc(CN2CCC3=C(C2)C(=O)N(Cc2ccc(Cl)cc2)C2=NCCCN23)c1,11.7% (inactive)
18,CC1(C)CC[C@]2(C(=O)N3CCCNCC3)CC[C@]3(C)C(=CC[C@@H]4[C@@]5(C)CCC(=O)C(C)(C)[C@@H]5CC[C@]43C)[C@H]2C1,104% (inactive)
19,CCOC(=O)c1c(NC(=O)c2ccc(C(F)(F)F)cc2)sc2c3c(ccc12)OCN(C)C3,-27.6% (active)
20,COc1cc(/C=N/NC(=O)c2cn(C3CC3)c3c(OC)c(N4CC5CCCNC5C4)c(F)cc3c2=O)ccc1O (centres undefined),-40.3% (active)

row,SMILES,growth
1,CCOC(=O)c1c(Nc2ccccc2)nn2c(-c3ccc(Br)cc3)ccnc12,90.6% (inactive)
2,C=C1C(=O)O[C@@H]2C[C@@H](C)/C=C\C(=O)[C@](C)(OC(C)=O)C[C@H](OC(=O)/C(C)=C\C)[C@@H]12,-3.8% (active)
3,COC(=O)C1(C)CCC[C@]2(C)[C@H]3C[C@H]4C(C(C)C)=C[C@]3(CC[C@@H]12)[C@H]1[C@@H]4[C@@H](OC(=O)c2ccco2)CC[C@@H]1OC(=O)c1ccco1 (some centres undefined),91.9% (inactive)
4,Cc1c(Cl)cccc1S(=O)(=O)Nc1ccc2c(c1)C(=O)N(C1CCC(=O)NC1=O)C2=O (centres undefined),-7.01% (active)
5,Cc1ccc(NC(=O)N[C@@H](Cc2cc(F)cc(F)c2)C(=O)NC2C(=O)N3CCC[C@H]3C(=O)N3CCCC[C@H]3C(=O)N[C@@H](C)C(=O)N3C[C@H](C)C[C@H]3C(=O)O[C@H]2C)c(F)c1 (some centres undefined),13.4% (inactive)
6,NS(=O)(=O)c1ccc(Nc2nc(Nc3ccccc3)nc(N3N=C(c4ccc(Cl)cc4)CC3c3ccc(Cl)cc3)n2)cc1 (centres undefined),25.6% (inactive)
7,Cc1c(F)cc(C(N)=O)cc1NCC(=O)Nc1ccc([N+](=O)[O-])cc1,132% (inactive)
8,C/C(=N\NC(=S)Nc1ccc(Br)cc1)c1cc2ccccc2oc1=O,1.53% (active)
9,CCOC(=O)c1c(NC(=O)c2cccc(C(F)(F)F)c2)sc2c(CN3CCN(C)CC3)c(O)ccc12,-31% (active)
10,Nc1ccccc1NC(=O)c1ccc(NC(=O)C/C=C/c2cccnc2)cc1,12.6% (inactive)
11,COc1ccc(NC(=O)CCCCCCNC(=O)C(O)(O)C(F)(F)F)cc1,11.3% (inactive)
12,Cc1cc(C)c(N2C(=O)CC(Nc3ccc(Cl)cc3Cl)C2=O)c(C)c1 (centres undefined),100% (inactive)
13,CNc1ncc2cc(-c3ccc(-c4ncccc4F)cc3Cl)c(=O)n(CC3OCC(N)CO3)c2n1 (centres undefined),20.5% (inactive)
14,Cc1ccc2ccc3ccc(C)nc3c2n1.Cc1ccc2ccc3ccc(C)nc3c2n1.Oc1c(Cl)cc(Cl)c2ccc(CN3CCCCC3)nc12.[Ru],-52.1% (active)
15,COc1cc(CNC(=O)Cc2ccccc2[N+](=O)[O-])ccc1OCC(=O)NO,118% (inactive)
16,CC(C)(C)Nc1nc2c(OCCc3ccccc3)cccn2c1-c1ccc(Cl)cc1,-27.8% (active)
17,CCNC(=O)Oc1ccc(/C(=C(/C)c2ccc(OC)cc2)c2ccc(OCCN3CCCCCC3)cc2)cc1,22.5% (inactive)
18,Cc1ccc(NC(=S)NNC(=S)Nc2ccc(C)cc2)cc1,97.1% (inactive)
19,CCOC(=O)C(=O)Nc1ccc2c(ccn2C(=O)c2cccc(F)c2)c1,99.2% (inactive)
